Source: PubChem BioAssay
CHT inh – inhibits the human high affinity choline transporter; Q9GZV3; CHT-expressing cells, membrane potential dye, choline response; stronger effect = lower value; B-score at 10 µM; 310,000 compounds, 0.86% hits;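 active = B-score over 3 SD under the library average, and starting fluorescence ratio not unusually high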;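 also: choline stimulus applied at its EC90 after an EC20 pre-addition; B-score computed on integrated fluorescence ratio after choline addition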
CHT allo act – allosterically activates the human high affinity choline transporter | CHT-expressing cells, membrane potential dye, choline EC20; stronger effect = higher value; LV-AA mutant CHT in HEK293 cells | 310,000 compounds, 0.49% hits | Q9GZV3 | AID 488977 | B-score at 10 µM;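 active = initial fluorescence not abnormally high and integrated response B-score, plate-corrected, over 3 SD above library mean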
PGE2 EP2 inh – blocks the human prostaglandin E2 receptor EP2 | AID 1422 | P43116 | inhibition, % at 25 µM | C6 glioma cells expressing human EP2, cAMP TR-FRET; cells stimulated with saturating PGE2 | 260,000 compounds, 0.52% hits;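 active = percent inhibition above 40 after rounding to a whole number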;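 also: rat C6 glioma host cells with rolipram phosphodiesterase inhibitor present; the protocol text gives 20 µM as final concentration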
Target sequence (P43116 whole entry, looked up): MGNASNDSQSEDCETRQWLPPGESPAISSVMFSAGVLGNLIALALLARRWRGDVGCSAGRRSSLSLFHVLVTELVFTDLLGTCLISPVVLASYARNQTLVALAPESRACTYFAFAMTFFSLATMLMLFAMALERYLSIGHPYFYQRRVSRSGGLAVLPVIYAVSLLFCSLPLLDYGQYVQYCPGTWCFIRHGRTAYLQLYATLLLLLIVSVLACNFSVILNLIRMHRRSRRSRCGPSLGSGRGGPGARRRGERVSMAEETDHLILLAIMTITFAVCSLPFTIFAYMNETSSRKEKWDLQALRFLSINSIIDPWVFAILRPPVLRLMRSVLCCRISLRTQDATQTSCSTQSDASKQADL
EP2 mod – modulators of human EP2 prostaglandin E2 receptor | AID 940 | induction, % at 25 µM | 260,000 compounds, 0.83% hits | EP2-expressing cells, cAMP HTRF FRET, PGE2 co-stimulation | P43116;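 active = compounds whose cAMP rise, as percent of the full-agonist control response, exceeds 60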;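 also: rat C6 glioma line stably carrying human EP2 under a CMV promoter; the protocol text gives 20 µM as final concentration; 100% = response of wells given 1 µM PGE2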
Numbers without * were called inactive; i = inactive; . = no result shown; ! = not confirmed by another sample. A selection: hits, their analogues and other compounds. The true share with any hit is near 2%.

SMILES	CHT inh	CHT allo act	PGE2 EP2 inh	EP2 mod
CCOC(=O)CN(C(=O)CSc1nnc(-c2ccoc2C)o1)c1ccccc1	.	.	10.8	-33.6
CC1CC(=O)c2c(cc3c(-c4c(O)cc(O)c5c(O)c6c(cc45)OC(C)CC6=O)c(O)cc(O)c3c2O)O1 (stereo unspecified)	i	i	76.8*	-17.4
CCOc1ccc(NC(=O)CSc2ncnc3sc(C)c(C)c23)cc1	.	.	7.2	1.8
O=C(c1ccc(OC2CSC2)cc1)N1CCc2c(nc[nH]c2=O)C1	.	.	.	-18.0
CCOc1cc(CNCCO)cc(Br)c1OCc1ccccc1	i	i	7.2	-22.2
O=S1(=O)OC(c2ccc(O)cc2)(c2ccc(O)cc2)c2ccccc21	.	.	95.7*	-32.3
CCc1oc(C(=O)N2CCCCC2c2nc3ccccc3[nH]2)cc1CN1CCOCC1 (stereo unspecified)	.	.	.	10.5
Cc1nc2cc(C(=O)N3CCCCC3c3nc4ccccc4[nH]3)ccc2n1C (stereo unspecified)	.	.	.	-5.0
CC(=O)C1=C(S(=O)(=O)c2ccc(C)cc2)CS(=O)(=O)C1	.	.	97.4*	-62.0
C/C(=N\NC(=O)c1ccc(C)cc1C)c1ccc2c(c1)Nc1ccccc1S2	i	i	43.1*	-75.0
CCCCc1c(C)nc2cc(-c3ccco3)[nH]n2c1=O	i	i	9.5	-10.1
CCCCCCCCn1cnc2c(N)c(C)c(C)cc21	i	i	3.4	61.6*
Cc1cc(N(C)CCO)n2nc(C)c(-c3cccs3)c2n1	.	.	.	-16.2
C/C(=N\Nc1nc(N2CCCCC2)nc(N2CCOCC2)n1)c1ccccc1O	i	i	10.2	64.4*
COc1ccc(C(=O)[C@H](Br)[C@H](Br)C(=O)O)cc1	.	.	41.5*	-15.7
Fc1ccccc1-c1cn2c(-c3ccco3)c(-c3ccco3)nnc2n1	.	.	4.0	-39.2
COc1ccc2c(c1)c1c(C)c3cnccc3c(C)c1n2CCCN	.	.	48.5*	32.2
COC(=O)c1ccc(C2C(C(=O)OC(C)C)=C(N)OC3=C2C(=O)CC(C)(C)C3)cc1 (stereo unspecified)	.	.	3.1	65.5*
CCOc1cc(/C=C2\C(=O)NC(=O)N(c3cccc(Br)c3)C2=O)ccc1O	.	.	97.5*	-130.9
Clc1cccc(-c2nnc(SC/C=C/c3ccccc3)n2Cc2ccco2)c1	i	7.3*	7.4	32.2
CC(C)(C)c1nc(SCC(=O)c2ccc(F)cc2)c2ccccc2n1	.	.	6.6	69.5*
O=C(Nc1sc(NC(=O)c2cccs2)nc1-c1cccs1)c1ccccc1	.	.	18.1	60.8*
CN1CCN(CC(=O)N2CCn3c4c(c5cc(C6CCCCC6)ccc53)CCCC42)CC1 (stereo unspecified)	i	i	91.4*	-34.1
CN1CCN(CCCN2c3ccccc3Sc3ccc(C(F)(F)F)cc32)CC1	i	i	40.7*!	-21.4
COc1ccc(C2C(C#N)=C(C)NC3=C2C(=O)c2ccccc23)cc1 (stereo unspecified)	i	i	49.4*	-8.0
SMILES	CHT inh	CHT allo act	PGE2 EP2 inh	EP2 mod
Cc1ccc2cc(CN(CCCO)C(=S)NCc3ccco3)c(=O)[nH]c2c1C	.	.	13.6	-43.6
CC(=O)O/N=C1\C(=O)N(Cc2ccc(C)cc2)c2ccccc21	.	.	2.5	62.6*
CC(=O)c1ccc(N(C(=O)Cc2cccs2)C(C(=O)NC2CCCCC2)c2cccs2)cc1 (stereo unspecified)	.	.	66.7*	46.5
CCc1ccc2[nH]c(=O)c(CN(Cc3ccccc3)C(=O)Nc3ccc(OC)cc3)cc2c1	.	.	12.3	-25.4
NC(=O)c1c(-c2ccncc2)csc1N	.	.	11.6	-2.9
Nc1nnc2c(n1)CCCC2	i	i	9.5	13.2
Cc1ccc(SCN2CCCCC2)cc1 (tested in a mixture with another compound)	.	.	51.8*	25.8
CC(=O)N1CCN(C(=S)c2ccc(Cl)cc2)CC1	i	i	8.4	8.5
CC1(C)N=C(N)N=C(N)N1c1cccc(OCc2cccc(N)c2)c1	.	.	53.9*	-2.4
O=C1CCC(c2ccccc2)=NN1c1nc2ccccc2s1	.	.	55.7*	-16.1
O=C(/C=C/c1ccc(-c2ccc(Br)cc2)o1)N1CCCCC1	.	.	9.9	48.4
Cc1nc(SCC(=O)Nc2ccccc2Cl)n[nH]1	.	.	4.2	-31.3
Cc1ccc(/C=C/C(=O)c2ccc(Br)cc2)o1	.	.	94.6*	-107.5
CCc1nn(CC(=O)NCc2ccc(OC)cc2)c(=O)c2cc3sccc3n12	.	.	.	13.9
CCCC(=O)N1CCN(c2nc(CC(C)C)c3c(c2C#N)CCC3)CC1	i	7*	.	33.6
Clc1ccc(C2(CN3CCN(CC4CCCO4)CC3)CC2)cc1 (stereo unspecified)	.	.	2.2	13.1
Cc1ccc(NC(=O)CSc2nc3ccccc3c(=O)n2CCCN2CCCCC2)cc1Cl	i	i	7.5	-94.5
CCCCNC(=S)N(C)/N=C/c1c(C)[nH]c2ccccc12	i	i	10.2	0.8
O=C1C2C3C=CC(C3)C2C(=O)N1c1nc2ccccc2s1 (stereo unspecified)	i	i	20.8	30.1
CCN1CCN(c2ccc(NC(=O)c3ccc([N+](=O)[O-])o3)cc2)CC1	.	.	95.1*	-137.5
CCOc1ccc(NC(=O)COC(=O)CCS(=O)(=O)c2ccc(C)cc2)cc1	i	i	6.1	25.6
O=C(CN1CCCC(O)C1)N1c2ccccc2Sc2ccc(C(F)(F)F)cc21 (stereo unspecified)	i	i	5.7	14.8
CC1(C)Cc2c(c(N3CCOCC3)nc3sc(C(=O)Nc4ccccn4)c(N)c23)CO1	.	.	15.2	45.3
CC(C)(C)c1ccc(Cn2nnc3c(=O)[nH]c(C4CCN(C(=O)C5CCCCC5)CC4)nc32)cc1	.	.	7.7	71.5*
CC1=CC(C)(C)n2c(O)c(N=N)c3c(C)c(C)cc1c32	i	i	5.4	75.8*
SMILES	CHT inh	CHT allo act	PGE2 EP2 inh	EP2 mod
O=C(O)[C@@H](S)[C@@H](S)C(=O)O	.	.	11.0	37.3
CSc1ncc(-c2ccccc2)cn1	i	i	8.3	9.8
CC1CCN(c2nc(-c3ccccc3O)nc3ccccc23)CC1	i	i	9.7	31.3
CN(C)C/C=C(/c1ccc(Br)cc1)c1cccnc1	i	i	42.9*!	0.7
COc1ccccc1NC(=O)CSc1nc(-c2ccc(OC)c(OC)c2)cc(C(F)(F)F)n1	.	.	13.1	5.1
Cc1cc(C)c2nc(NCCNC(=O)NCc3ccccc3)c(C#N)cc2c1	.	.	9.3	-20.4
O=c1[nH]c(NC2CCN(S(=O)(=O)c3ccc(C(F)(F)F)cc3)CC2)nc2c1CCC2	.	.	5.0	6.2
CCC(CN1CCCCC1)NC(=O)C1(c2ccccc2)CCOCC1 (stereo unspecified)	.	.	0.4	-31.7
O=[N+]([O-])c1ccc(NN=C2c3ccccc3Cc3ccccc32)c([N+](=O)[O-])c1	.	.	44.2*	24.1
